# This is a sample that favours compounds with a hit; in the whole collection about 7.9% have one here.
# Marburg entry inh: blocks Marburg virus binding to or entry into cells; Marburg virus pseudotyped entry inhibition, cell reporter; Potency, µM (titrated, usually from 37.8 µM), inactives show at the highest dose activity change, negative = inhibition, actives largely listed as inhibitors; 1.8% of 300,000 active; calls by dose curve; tested in HEK293 cells; note: potency is the fitted concentration of half-maximal effect
# HCV inhibitor: blocks hepatitis C virus. Huh7.5.1 HCVcc-Cre infection, luciferase reporter, 44 h. Potency, µM (top dose mostly 41.8 µM), inactives show at the highest dose activity change, negative = inhibition, usual class: inhibitors. 3.4% of 340,000 active. AID 651820; active = well fitted inhibition curve with a large enough effect; inconclusive = small, poorly fitted or top-dose-only effect, or another doubt; inactive = no such curve, though single readings can be large or run the other way; note: potency is the fitted concentration of half-maximal effect
#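 HCVcc-Cre virus at an moi near 0.5 was added right after compound to cells cultured 4 h from seeding (1,000 cells/well). Luciferase activity was determined 44 h later, 15 min after substrate addition at RT.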
# HCMV antiviral: inhibitors of human cytomegalovirus. AID 1259415. HFF cells, HCMV-luciferase reporter, 72 h; active compounds read low. 4.5% of 410,000 active. activity change, negative = inhibition, % at 57.5 µM; in the data active = activity change below about -60%; inconclusive = no clear call, values can overlap the other calls; inactive = above about -39%
#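 Cell-based, HFFs, 1000 cells/well, 16 h 37C; cpds in DMSO + HCMV-luc, MOI 1 PFU/cell; 72 h 37C; OneGlo luminescence after 5 min RT; norm. to buffer vs Salinomycin 10uM.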
# Lassa entry inh: blocks Lassa virus binding to or entry into cells; Lassa virus pseudotype entry inhibition, cell reporter; Potency, µM (doses to about 37.9 µM), inactives show top-dose activity change, negative = inhibition, usual class: inhibitors; 1.2% of 300,000 active; calls by dose curve; tested in HEK293 cells; note: potency is the fitted concentration of half-maximal effect; nearly all actives have a fitted effect of over 50% in size
# FMDV antiviral: antivirals against foot and mouth disease virus; FMDV antiviral cell-based qHTS; 1.2% of 410,000 active; Potency, µM (titrated, usually from 57.9 µM), for inactives: top-dose activity change, negative = inhibition, hits mostly inhibitors; calls by dose curve; tested in HEK293T cells; note: read-out not given here; potency is the fitted concentration of half-maximal effect; nearly all actives have a fitted effect of over 45% in size
# Starred values were filed as active, the others as inactive; ? = inconclusive; · = not tested or not shown; ! = not active in a repeat; [ ] = dose if it differs, or a comment. % is set by controls: 0 for no effect and ±100 for the full control effect.
SMILES,Marburg entry inh,HCV inhibitor,HCMV antiviral,Lassa entry inh,FMDV antiviral
O=C(C[C@@H]1C[C@@H]2c3cc(NC(=O)c4ccc5c(c4)OCO5)ccc3O[C@@H]2[C@@H](CO)O1)NCc1cccnc1,·,·,-13,·,·
CC(C)(C)C1=CC(=O)C(N2CCOCC2)=CC1=O,?,-11%,63,13µM*,?
Cc1ccsc1/C=N\NC(=O)c1n[nH]c2c1CCC2,2.8µM*,?,42,6.3µM*,0%
Cc1cc(NC(=O)CS(=O)(=O)c2cn(Cc3cccc(F)c3)c3ccccc23)no1,?,?,-34,?,40µM*
Cc1ccc2c(c1)CN(CCNC(=O)c1cccc(Cn3cccn3)c1)CC(C)O2 (centres undefined),·,·,·,·,25%
CN(C)c1nc(N)c2ncc(=S)[nH]c2n1,2%[46.1 µM],4%,-32,-22%,-8%
CCn1c(N)c(C(=O)Nc2ccccc2C(=O)OC)sc1=S,7%,10µM*,-1,-7%,12%
COc1ccc(-n2nc(C(=O)N3CCN(c4ccccc4OC)CC3)c3c4ccccc4n(C)c3c2=O)cc1Cl,21%[46.1 µM],·,19,4%[46.1 µM],-21%
CCOC(=O)C1(C)CCCN(C(=O)c2ccc(-c3ccccc3)cc2)C1 (centres undefined),·,·,-12,·,-10%
C=CCOc1cccc(CNc2ccc3[nH]c(=O)[nH]c3c2)c1,?,11µM*,-22,?,?
CN(C)c1ccc(/C=N/NC(=O)c2ccccc2)cc1,-14%[46.1 µM],-15%,25,10µM*,-12%
COc1ccc(NS(=O)(=O)c2cccc3ccccc23)cc1,?,?,-10,-18%,67%
CCOc1ccc(/C=C/C(=O)c2ccc(-c3ccccc3)cc2)cc1,?,29%,-61*,13%,-8%
Cc1ccccc1NC(=O)c1cccc(S(C)(=O)=O)c1,12%[46.1 µM],15%,-102*,6%[46.1 µM],7%
CC(C)N1CCC1(C)C(=O)Nc1cccc2ccccc12 (centres undefined),·,·,13,·,22µM*
O=C(COC(=O)c1cc(-c2ccccc2)nc2ccccc12)Nc1ccc2c(c1)OCO2,?,-6%,-6,8%,-24%
CCOC(=O)C1C(=O)C=C(c2cccc(NS(C)(=O)=O)c2)CC1c1ccco1 (centres undefined),2%,-1%,19,-2%,-18%
CCOC(=O)c1cccc(NC(=O)CC2C(=O)N(c3ccc(F)cc3)C(=O)N2C(C)C)c1 (centres undefined),·,·,-6,-8%[46.1 µM],-13%
CN=c1scc(-c2cccs2)n1/N=C/c1ccc(O)c(O)c1O,?,-14%,12,?,10µM*
COc1ccc2c3c(c(=O)oc2c1)[C@H]1O[C@](c2ccsc2)(Cc2ccccc21)O3,-20%[14.2 µM],·,·,·,·
CCN(C(=O)c1cc2c(=O)oc3ccc(C)cc3c2s1)c1ccccc1C,8%[46.1 µM],·,13,0%[46.1 µM],?
CS(=O)(=O)N1CCc2cc(S(=O)(=O)NCCNS(=O)(=O)c3ccc4c(c3)CCN4S(C)(=O)=O)ccc21,13%[46.1 µM],2%,-21,-18%,26%
COc1cccc(C2/C(=C(/O)c3cnn(-c4ccccc4)c3C)C(=O)C(=O)N2CCN(C)C)c1OC (centres undefined),1.1µM*,-4%,-11,-7%,0%
O=C(CSc1oc(-c2ccco2)nc1S(=O)(=O)c1ccc(Cl)cc1)NCC1CCCO1 (centres undefined),-3%,?,-66*,2%,·
COc1ccc(C=C2C(=O)NC(=S)NC2=O)cc1OC,0%[46.1 µM],-3%,-26,13%[46.1 µM],-27%
SMILES,Marburg entry inh,HCV inhibitor,HCMV antiviral,Lassa entry inh,FMDV antiviral
CCOc1cc(CNc2ccc(N3CCCCC3)cc2)cc(Br)c1OCC(=O)NC(C)(C)C,-30%,?,-4,-13%,32µM*
Cn1nnnc1SCCNCc1cc(Br)ccc1OCc1ccccc1Cl,?,·,-69*,?,?
CCOC(=O)c1cc(OC(=O)c2cc(OC)c(OC)c(OC)c2)n(-c2ccccc2)n1,12%[46.1 µM],·,6,1%[46.1 µM],0%
Cc1ccc(-n2nnnc2SCC(=O)c2cc(C)n(-c3cc(C)on3)c2C)cc1,1%,?,-9,12µM*,·
Cc1ccc(-n2cc(C(=O)c3ccccc3O)cn2)cc1,?,2%,-15,3.5µM*,-56%
O=C(COc1cccnc1[N+](=O)[O-])Nc1cc(S(=O)(=O)N2CCCCC2)ccc1Cl,·,-7%,-20,·,-24%
Cc1ccc(C)c(NC(=O)C(Cc2ccccc2)N2Cc3ccccc3C2=O)c1 (centres undefined),·,·,-90*,-22%[46.1 µM],?
O=[N+]([O-])c1nn(-c2ccccc2)n(O)c1=NCCc1ccccc1,?,11µM*,-37,?,9%
COc1ccc(C(=O)N2CCCC(c3cc(C(=O)Nc4ccccc4)no3)C2)cc1 (centres undefined),·,·,-73*,·,18%
O=C(N/N=C/c1cc(O)ccc1[N+](=O)[O-])c1ccc2c(c1)OCCO2,?,13%,31,5µM*,?
O=C(NC1CCCCC1)N1CCN(Cc2ccco2)CC1,13%[46.1 µM],11%,-63*,9%,13%
COc1ccc(NC(=O)c2cc(C3CCCCN3C(=O)c3ccc4c(c3)CCO4)on2)c(C)c1 (centres undefined),·,·,-22,·,22%
CCN1C(=O)c2ccccc2Sc2ccc(NC(=O)N3CCN(c4cc(C)ccc4C)CC3)cc21,?,·,-61*,-4%[46.1 µM],-24%
CCn1ncc([C@@H]2C[C@H]3CN(Cc4ccccc4C)C(=O)[C@]34CCCN24)c1C,·,4%,-15,·,-4%
CC(C)c1cccc(-c2csc(C(C)(O)c3ccncc3)n2)c1 (centres undefined),·,·,-77*,·,?
CCc1cccc(NC(=O)C(CC(C)C)NS(=O)(=O)c2ccc3c(c2)oc(=O)n3C)c1 (centres undefined),-9%[46.1 µM],·,-5,1%[46.1 µM],38%
Nc1cc(C(=O)O)ccc1N1CCCCCC1,-9%,5.6µM*,28,-12%,·
Cc1c(NC(=O)/C(C#N)=C/c2ccc(-c3ccc(Cl)cc3)o2)c(=O)n(-c2ccccc2)n1C,?,?,?,?,25µM*
Nc1c(Cl)cc(-c2cn(CCC(=O)O)c(-c3ccncc3)n2)cc1Cl,·,5%,-28,·,-10%
CCCCc1c(-c2ccccc2OC)ncn1CCc1ccccc1,·,·,-33,·,?
O=C(CCCCn1c(=O)[nH]c2ccccc2c1=O)N1CCN(c2cccc(C(F)(F)F)c2)CC1,9.2µM*,11µM*,-34,16µM*,-28%
CCN(CC)c1ccc(NS(=O)(=O)c2cc3[nH]c(=O)c(=O)[nH]c3cc2C)c(C)c1,·,·,-3,-1%[46.1 µM],-21%
Cc1[nH]c2ccccc2c1Cc1n[nH]c(=S)n1C,7%,21%,-14,15%,-8%
O=C(O)/C=C\C(=O)Nc1cccc(NC(=O)c2ccccc2)c1,1%[46.1 µM],4%,-29,7%[46.1 µM],-6%
CC(=O)N1CCC2(CC1)CCN(c1ccccn1)CC2,·,·,·,·,2%
SMILES,Marburg entry inh,HCV inhibitor,HCMV antiviral,Lassa entry inh,FMDV antiviral
Cc1ccc(S(=O)(=O)N(C)C)cc1NC(=O)COC(=O)/C(=C/c1ccc(F)cc1)c1cccs1,?,11µM*,3,?,?
CCCCN(C(=O)CNC(=O)c1ccco1)C(C(=O)NC1CCCCC1)c1cccnc1 (centres undefined),2%[46.1 µM],12%,1,2%[46.1 µM],11%
CCc1ccc(C2C(=O)c3ccccc3C2=O)cc1,?,-4%,8,-18%[46.1 µM],10%
C[C@H]1CN([C@@H](C)CO)C(=O)c2cc(Br)cnc2O[C@@H]1CN(C)C(=O)c1ccncc1,·,·,-10,·,-7%
COc1ccccc1C/C(N)=N/OC(=O)c1cccc([N+](=O)[O-])c1C,?,10µM*,30,?,-14%
N#Cc1ccccc1OCC(=O)Nc1cccc(S(=O)(=O)N2CCCC2)c1,·,?,-4,·,-8%

# Bioassay records from PubChem.
